This note sets out measurements from PubChem BioAssay (NCI).

Molecules are shown by their SMILES. Compounds without any hit were thinned out: in the full panel of roughly 83,000, 20% have a hit.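 Activity criterion: percent growth below 10, measured after cells in 96-well plates were exposed to a single compound concentration for 48 hours.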 Values without a mark were called inactive. The source made the active and inactive calls.

For the assay, the system named is NCI-H522 lung. As to the kind of experiment: NCI-60 one-dose screen, 48 h (100 = growth as untreated, 0 = no growth, -100 = all killed). The following applies: 10 µM. How it is done: Growth inhibition of the NCI-H522 human Non-Small Cell Lung tumor cell line is measured as a screen for anti-cancer activity. Cells are grown in 96 well plates and exposed to the test compound for 48 hours. Compounds are tested at a single concentration, which is 10^-5 M for most compounds. The reported endpoint is percent growth (GI% or GIPRCNT), where numbers from 0 - 100% represent growth inhibition, and numbers from -100% - 0 represent cell death. For example, a value of 40 represents 60% growth inhibition. A value of 0 means no net growth occurred over the course of the experiment. A value of -40 indicates 40% of cells at the beginning of the experiment died by the end of the experiment. A value of -100 means all cells are dead at the end of the experiment.
NCI-60 Human Tumor Cell Lines Screen was performed using the standard one-dose NCI protocol, which is described in more detail at https://dtp.cancer.gov/discovery_development/nci-60/default.htm.
Compounds with GIPRCNT values below 10 were considered active. Activity score was based on GIPRCNT using the following formula: […]
Score is 0 for GIPRCNT values of 100 or above, 50 for GIPRCNT values of 0, and 100 for GIPRCNT values of -100.
For the compound `COc1ccc(Nc2cc(C)nc(NCCCNc3ccnc4cc(Cl)ccc34)n2)cc1`, the growth was -74% (active).

For the compound `C=C(Cl)[C@@](Cl)(CBr)CC[C@@H](Br)C(C)(C)Cl`, the growth was 85.1%. Consider `CO/N=C(/C(=O)NC1C(=O)N2C(C(=O)O)=C(COC(N)=O)CSC12)c1ccco1` (stereo not given), for which the growth was 99.4%. Regarding `O=C(O)CN1C(=O)c2cccc3cccc(c23)C1=O`, the growth was 94.1%. For the compound `O=C(CC(c1ccccc1)N1CCOCC1)c1ccccc1` (stereo not given), the growth was 88.5%. For `COC(=O)C(=C\c1ccc2c(c1)OCO2)/C(=C/c1ccc2c(c1)OCO2)C(=O)OC` the value was 86%; for `Cc1cc(N(CCCNc2ccnc3cc(Cl)ccc23)Cc2cccs2)nc(Cl)n1`, 35.6%. Consider `CCOC(=O)N/N=C\C(C)=N\NC(=O)OCC`, for which the growth is 89.2%. On to `Fc1ccc2nc(-c3nc(-c4ccccc4)n4ccccc34)[nH]c2c1`, for which the growth was -41.2% (active). For `CC(=O)OCc1cc(-c2nc3ccccc3[nH]c2=O)nn1-c1ccc(Cl)cc1` the value was -30.6% (active). For `Nc1nccc(Nc2ccccc2)n1` the value was 135%; for `COc1cc(NC(=O)c2sc3nc4c(cc3c2N)C(O)CCC4)cc(OC)c1` (stereo not given), 69%.

`CCN(CC)CCNc1ccc(CO)c2oc3cc(Cl)ccc3c(=O)c12`: the growth was 77.9%. As for `COc1ccc(-c2nc(-c3nc4ccc(Cl)cc4[nH]3)c3ccccn23)cc1`, the figure is -3.06% (active); as for `COc1ccc2c(c1)O/C(=C\c1ccc([N+](=O)[O-])s1)C2=O`, -72.5% (active). Consider `CCN1CCC(CCOC)(CN2c3ccccc3Sc3ccc(Cl)cc32)C1` (stereo not given), for which the growth was 65.1%.

Turning to `Cc1cc(C)c(CCc2cc(C)c(C)cc2C)cc1C`, the growth is 95.5%.

In the case of `O=C1CC[C@@H]2CCCC[C@@H]2C1`, the growth is 90.3%.

For `COc1ccc2c(c1)N(CCO)C1=C(C(=O)OC1)C2c1cc(OC)c(OC)c(OC)c1` (stereo not given), the growth is -36.1% (active). For `O=C(Nc1cccc(-n2cc(-c3ccncc3)c(-c3cc(O)cc(Cl)c3)n2)c1)c1ccc(N2CCOCC2)c(C(F)(F)F)c1` the value was 18.8%. As for `CC1=C(N2CCOCC2)C(N2CCOCC2)=C(C)C(=O)C1=O`, the figure is 99.1%; as for `Cc1cc(O)c(C(C)(C)C)cc1Sc1cc(C(C)(C)C)c(O)cc1C`, 48.3%; as for `CCCN(CCC)CCC(O)c1cc2c(c3ccccc13)CCCC2` (stereo not given), 74.2%. With `Fc1cc(C(F)(F)F)ccc1-c1cncnc1NC1CCCCCC1`, the growth is 91.3%. For `Cc1cccc(C)c1NC(=O)c1sc2nc3c(cc2c1N)C(=O)CCC3` the value was 61.7%. For `CN(C)C=Nc1cc(Cl)ccc1Cl` the value was 97.2%; for `O=S(=O)(Nc1ccccn1)c1ccc(N=Nc2ccc(O)c3ncccc23)cc1`, -21.6% (active); for `COc1ccc([N+](=O)[O-])c(C(=O)O)c1`, 73.4%. For `O=C(O)CCCCSc1ncnc2nc[nH]c12` the value was 84.1%; for `C/C(N)=C(\C#N)C(=O)c1ccccc1`, 96.6%; for `O=C(CCCCCCC(=O)Nc1cccnc1)NO`, -12.8% (active). Consider `COc1ccc2c(c1)O/C(=C\c1ncc([N+](=O)[O-])n1C)C2=O`, for which the growth was -48.8% (active). For `COc1cc(-c2cc(/C=C3\C(=O)Nc4ccc(Cl)cc43)[nH]n2)cc(OC)c1OC`, the growth is 20.2%. As for `Nc1ccccc1NC(=O)CCCCC(=O)Nc1ccc2c(c1)/C(=C/c1ccc[nH]1)C(=O)N2`, the figure is 37.5%; as for `Cc1ccc(NC(=O)NC2CCCCC2)cc1`, 82.8%; as for `CCCCCCCCCCCCCCCCN(C(C)c1ccccc1)S(=O)(=O)c1ccc(OC)c(N)c1` (stereo not given), 90.5%.

Turning to `COc1cc(-c2cc(C(=O)N3CCN(C(=O)c4ccccc4NCc4cccs4)CC3)nc3cc(-c4ccccc4)nn23)cc(OC)c1OC`, the growth was 18.6%.

As to `COc1ccc2c(c1)/C(=C\c1c[nH]c3ccc(OC)cc13)C(=O)N2`, the growth is 50.3%. For `COc1cc(Nc2ccnc(NCCNc3ccnc4cc(Cl)ccc34)n2)cc(OC)c1` the value was 17.7%; for `O=C(Nc1ccncc1)C(=O)c1cn(S(=O)(=O)c2cc(Cl)cc(Cl)c2)c2ccccc12`, 40.2%.
